A selection: hits, their analogues and other compounds. The true share with any hit is near 7.5%.
SMN2 splice enh – SMN2 splice variant enhancement | AID 1458 | 210,000 compounds, 2.8% hits | Potency, µM (doses to about 46.1 µM), for the others: top-dose activity change, positive = activation, most hits filed as activators | HEK293 SMN2-luciferase splicing reporter, luminescence, 30-36 h; further: % of control where 0% means no effect; nearly all actives have a fitted effect of over 55% in size
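qHTS luciferase splicing reporter: luminescence rises when SMN2 exon 7 is included in transfected HEK293 cells. Compound exposure lasted 30-36 h at 37C, with 4.5 mM final sodium butyrate as control, followed by a ONE-Glo read.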
KinaseGlo FLuc – blocks Kinase-Glo luciferase, a counter-screen artifact; Potency, µM (top dose mostly 38.3 µM), for inactives: at the highest dose activity change, negative = inhibition, hits mostly inhibitors; Kinase-Glo luciferase, ATP luminescence, 8 min; 200,000 compounds, 0.28% hits; Q27757; further: on the % scale 0 is the no-effect control and ±100 the full control effect; nearly all actives have a fitted effect of over 60% in size
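Substrate mix (final 50 mM imidazole pH 7.2, 50 mM KCl, 7 mM MgCl2, 10 uM ATP, 0.01% Tween 20, 0.05% BSA) plus pin-tool compound, then Kinase-Glo detection mix; 8 min ambient, luminescence read.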
FLuc counter – firefly luciferase modulation, counter-screen for miR-21 project | P08659 | purified FLuc, Km substrates, luminescence inhibition | Potency, µM (highest dose often 57.5 µM), inactives show top-dose activity change, negative = inhibition, usual class: inhibitors | 360,000 compounds, 6.9% hits;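 further: plate controls were vehicle for no effect and reference inhibitor for full effect; nearly all actives have a fitted effect of over 55% in size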
Target sequence (P08659 whole entry, looked up): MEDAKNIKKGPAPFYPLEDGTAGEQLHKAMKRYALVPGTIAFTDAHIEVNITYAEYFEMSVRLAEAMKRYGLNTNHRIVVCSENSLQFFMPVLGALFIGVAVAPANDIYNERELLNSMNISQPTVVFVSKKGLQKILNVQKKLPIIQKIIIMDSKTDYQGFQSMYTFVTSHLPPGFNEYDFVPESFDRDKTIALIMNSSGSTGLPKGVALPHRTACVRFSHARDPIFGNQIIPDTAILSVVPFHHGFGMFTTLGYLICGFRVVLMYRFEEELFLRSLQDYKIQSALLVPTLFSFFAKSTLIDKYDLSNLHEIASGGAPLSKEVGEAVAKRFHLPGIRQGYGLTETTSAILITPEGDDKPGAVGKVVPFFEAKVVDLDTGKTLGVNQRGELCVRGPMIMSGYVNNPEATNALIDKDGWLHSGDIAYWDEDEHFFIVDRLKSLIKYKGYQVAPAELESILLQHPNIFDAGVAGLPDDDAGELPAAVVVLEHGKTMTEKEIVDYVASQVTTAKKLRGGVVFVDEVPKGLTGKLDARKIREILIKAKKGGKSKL
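Purified P. pyralis luciferase (10nM final) with 10uM D-luciferin and 10uM ATP (Km levels) in 50mM Tris acetate pH 7.5, 10mM Mg acetate, 0.01% Tween-20, 0.05% BSA; qHTS 6-point titration, ~60 µM downward; luminescence read.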
ELG1 genotox – inducers of genotoxicity in HEK293T ELG1-luciferase cells; AID 504466; 330,000 compounds, 1.3% hits; Potency, µM (titrated, usually from 46 µM), without a hit: top-dose activity change, positive = activation, usual class: activators; HEK293T ELG1-luciferase reporter, luminescence, 16 h; further: % of control where 0% means no effect; nearly all actives have a fitted effect of over 60% in size
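Genotoxic stress is detected as increased luminescence from luciferase-tagged ELG1 in HEK293T cells, measured with ONE-Glo after a 16 hr treatment at 37 °C.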
Rab9 prom act – activates the Rab9 promoter; Potency, µM (highest dose often 9.22 µM), without a hit: at the highest dose activation, negative = inhibition, most hits filed as activators; 320,000 compounds, 2.8% hits; Huh7 Rab9 promoter-luciferase reporter, luminescence, 24 h; further: % of control where 0% means no effect; nearly all actives have a fitted effect of over 60% in size
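Using Huh7 cells stably transfected with Rab9 promoter–luciferase, compounds were incubated 24 h at 37 °C, 5% CO2; luciferase luminescence was read 10 min after reagent addition.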
NPC1 prom act – activators of NPC1 promoter; Huh7 NPC1 promoter luciferase reporter, 24 h; Potency, µM (highest dose often 9.22 µM), for the others: at the top dose activation, actives largely listed as activators; 320,000 compounds, 2.4% hits; AID 485313; further: % of control where 0% means no effect; nearly all actives have a fitted effect of over 60% in size
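Stable NPC1-promoter luciferase Huh7 line; cpd (DMSO) 24 h, 37 °C, 5% CO2; Amplite luciferase reagent 10 min RT; luminescence readout. qHTS format.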
An asterisk follows results filed as active; ? = inconclusive; nt = no result given; [ ] = another dose, or the depositor's remark. The call rests on the fitted dose curve; in most records, active means well fitted curve in the direction sought with a large enough effect; inconclusive means small, poorly fitted or top-dose-only effect, or another doubt; inactive means no such curve, though single readings can be large; an effect the other way counts as inactive or inconclusive. Potency means the concentration at half of the fitted maximal effect.

SMILES	SMN2 splice enh	KinaseGlo FLuc	FLuc counter	ELG1 genotox	Rab9 prom act	NPC1 prom act
COc1ccc(OCc2cc(C(=O)NCc3nc(C)cs3)no2)c(Cl)c1	nt	nt	13µM*	?	?	?
NNC(=O)COc1ccc(F)cc1	-5%[1.84 µM]	-4%	5%	-1%	-2%	-8%
COc1cccc(/C=C2\CCc3ccccc3C2=O)c1	nt	nt	0.15µM*	2.6µM*	?	?
O=C(Nc1nnc(C2CC2)s1)c1cc2ccccc2o1	nt	nt	13µM*	?	3.5µM*	2.8µM*
c1ccc(-c2csc(NC3=NCCCCC3)n2)cc1	11µM*	-1%	19µM*	?	?	18%
Cc1cc(C)c2sc(N(Cc3cccnc3)C(=O)CCOc3ccccc3)nc2c1	nt	nt	-8%	nt	nt	nt
O=C(Nc1nccs1)c1sc2ccccc2c1Cl	2.5µM*	-3%	0.67µM*	?	1.1µM*	4µM*
CN1CCN(CCCNC(=O)Cn2c(-c3cccs3)cc3cc(Cl)ccc32)CC1	nt	nt	-1%	nt	nt	nt
Nc1ccc2oc3ncccc3c(=O)c2c1	25%	-3%	-18%	?	12%	10%
Cc1cc(Nc2cccc(Cl)c2)nc(NCc2ccccc2)n1	-55%	4%	?	-6%	-9%	-4%
Cc1cc(/C([O-])=C(/C(=S)Nc2ccc(F)cc2)[n+]2ccccc2)c(C)n1-c1ccc(F)cc1	2%	-2%	?	5%	22%	11%
COc1ccc(Nc2ncnc3sc(-c4ccccc4)cc23)cc1OC	-6%	3%	12µM*	0%	0%	1%
Cc1ccccc1Oc1cccc(C(=O)/C(C#N)=C/N(C)C)c1	-15%	14%	?	?	2%	2%
C=CCC(Nc1ccc(OC)cc1)C(=O)OCC (stereo not drawn)	-2%	1%	nt	nt	nt	nt
CN1CCc2cc(NC(=O)Nc3cccnc3)ccc21	?	-2%	nt	nt	?	9.2µM*
CCC(C)C(=O)N1CCc2cc(-c3csc(N)n3)ccc21 (stereo not drawn)	11µM*	-6%	5.4µM*	5.8µM*	1.4µM*	2.5µM*
COc1ccc(C(C#N)=C2C=CC(=NO)C=C2)cc1	nt	nt	17µM*	-4%	0%	-1%
COc1ccc(CNC(=O)c2cc3c(s2)CS(=O)C3)cc1 (stereo not drawn)	-12%	-4%	2%	5%	4%	1%
CC(=O)Nc1c(C(=O)Nc2ccccc2F)oc2ccccc12	9%	nt	-3%	nt	nt	nt
Cc1ccc(OCC(=O)NNC(=S)NC(=O)C2CC2)c(C)c1	nt	nt	13µM*	8%	-8%	-5%
Cc1cc(C(=O)N/N=C/c2ccc(N(C)C)o2)cs1	nt	nt	?	18%	4%	0%
c1c2c(cc3sc(N4CCCCC4)nc13)OCO2	3.2µM*	13µM*	0.67µM*	?	0.32µM*	0.4µM*
COc1ccc(/C=C/c2nc(-c3ccccc3O)n[nH]2)cc1OC	?	3%	12µM*	?	?	?
Cc1ccc2scc(N3CCCC(C)C3)c(=O)c2c1 (stereo not drawn)	nt	nt	0.76µM*	nt	nt	nt
CCCCCCNC(=O)Nc1ccc(S(=O)(=O)Nc2ccc(CCNC[C@H](O)COc3ccc(O)cc3)cc2)cc1	-1%	-2%	nt	nt	nt	nt
COc1ccc(Br)cc1C1Nc2cccc3cccc(c23)N1	nt	nt	-20%	?	23%	?
O=C(CSc1ncnc2ccccc12)c1ccc2c(c1)OCCO2	nt	nt	3.4µM*	?	2.8µM*	?
COc1ccc(-n2cnc3sccc3c2=O)cc1	nt	nt	3%	2%	9%	-4%
CNC(=S)SCCOc1ccccc1	nt	nt	15µM*	1%	10%	2%
COc1cccc(-n2c(SCC(N)=O)nc3c([nH]c4ccccc43)c2=O)c1	13µM*	2%	-12%	14%	2%	1%

High-throughput results as filed in PubChem.
